HMGR II inh = E. faecalis class II HMG-CoA reductase inhibition. purified E. faecalis HMGR, NADPH absorbance 340 nm kinetic. inhibition, % at 10 µM. 190,000 compounds, 0.41% hits;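 active = inhibition above a set limit, the median over all tested compounds plus 3 SD, cut at about 9.5% in these data; inconclusive = no clear call, values can overlap the other calls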;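 note: enzyme runs in reverse so mevalonate oxidation gives rising NADPH absorbance; 0% = complete reaction with DMSO and 100% = background rate lacking mevalonate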
PABP1 MLLE inh = blocks PAM2 peptide binding to the PABP1 MLLE domain; GST-MLLE / FITC-PAM2 fluorescence polarization; inhibition, % at 20 µM; AID 588489; P11940; 360,000 compounds, 0.36% hits; in the data active = inhibition above about 35%, passing the limit was not always enough;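 note: plate controls were DMSO wells with GST-MLLE for no effect and wells lacking GST-MLLE protein for full effect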
Target sequence (P11940 whole entry, looked up, the tested form may be a part): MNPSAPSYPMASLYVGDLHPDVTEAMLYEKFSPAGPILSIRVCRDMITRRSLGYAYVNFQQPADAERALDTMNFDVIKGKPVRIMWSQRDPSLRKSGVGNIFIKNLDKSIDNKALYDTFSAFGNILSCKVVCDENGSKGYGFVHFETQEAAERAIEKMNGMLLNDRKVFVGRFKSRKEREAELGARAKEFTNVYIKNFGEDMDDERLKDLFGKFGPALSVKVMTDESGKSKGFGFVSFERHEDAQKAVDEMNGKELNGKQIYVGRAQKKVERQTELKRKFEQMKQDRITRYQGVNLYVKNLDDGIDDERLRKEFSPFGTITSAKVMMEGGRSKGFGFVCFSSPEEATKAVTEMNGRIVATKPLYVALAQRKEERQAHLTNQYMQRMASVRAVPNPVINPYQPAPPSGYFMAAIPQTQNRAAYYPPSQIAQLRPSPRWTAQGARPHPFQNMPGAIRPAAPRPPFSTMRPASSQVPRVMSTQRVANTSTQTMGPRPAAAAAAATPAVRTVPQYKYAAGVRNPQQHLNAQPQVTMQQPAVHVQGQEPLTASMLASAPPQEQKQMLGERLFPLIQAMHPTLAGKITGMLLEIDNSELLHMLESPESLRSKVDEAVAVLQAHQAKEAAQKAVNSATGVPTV
PABP polyA inh = PABP-poly(A) binding inhibition; P11940; PABP-poly(A) RNA binding, fluorescence polarization; calls only at 35 µM; 290,000 compounds, 1% hits; AID 2014;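 note: calls also rest on retests at 20 µM and on dose response follow-up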
eIF4H inh = inhibitors of RNA binding by human eIF4H; Q15056; eIF4H fluorescence polarization binding assay; inhibition, % at 35 µM; 290,000 compounds, 0.94% hits; AID 2012;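 note: calls also rest on retests at 20 µM and on dose response follow-up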
PHOSPHO1 block = blocks human PHOSPHO1 phosphatase activity. Q8TCT1. recombinant PHOSPHO1, absorbance phosphatase assay. inhibition, % at 13.3 µM. 290,000 compounds, 1.1% hits. AID 1565; in the data active = inhibition above about 60%
Starred values were filed as active, the others as inactive; ! = not active in a repeat. Compounds with a hit are over-represented: about 2.4% of the library has one in this group of screens. Unless noted, the rule behind the calls is not given here.

Results for COc1ccc(C(=O)NC2CCCCCCC2)cc1OC ?
PABP1 MLLE inh: 6

Results for CN(Cc1ccc(F)cc1)S(=O)(=O)c1nnc(NC(=O)c2ccccc2)s1 ?
PABP1 MLLE inh: -24; PABP polyA inh: inactive; eIF4H inh: -5; PHOSPHO1 block: 38

What do the screens show for `Cn1cc(Br)c(C(=O)NC2CCCCCC2)n1`?
PABP1 MLLE inh: 4; PABP polyA inh: inactive; eIF4H inh: 80*; PHOSPHO1 block: 31

Results for CS(=O)(=O)N(CC(=O)N1CCN(c2ccccc2)CC1)c1cccc(Br)c1 ?
HMGR II inh: -3; PABP1 MLLE inh: -115; PABP polyA inh: inactive; eIF4H inh: 5; PHOSPHO1 block: 98*

What do the screens show for `COCCNC(=O)C(c1ccccc1C)N(C(=O)Cn1nnc2ccccc21)c1cccnc1` (stereo not given)?
HMGR II inh: 15*; PABP1 MLLE inh: 3; PABP polyA inh: inactive; eIF4H inh: 1; PHOSPHO1 block: 4

How did CCOCCCNC(=S)Nc1ccc2nc(N3CCOCC3)cc(C)c2c1 do in these assays?
PABP1 MLLE inh: -33; PABP polyA inh: inactive; eIF4H inh: 1; PHOSPHO1 block: 2

How did COc1cc(N=c2ssnc2Cl)cc(OC)c1OC do in these assays?
HMGR II inh: 0; PABP1 MLLE inh: 14; PABP polyA inh: inactive; eIF4H inh: 4; PHOSPHO1 block: -67

What do the screens show for `Cc1onc(-c2ccccc2Cl)c1C(=O)NCc1ccco1`?
HMGR II inh: -1; PABP1 MLLE inh: -2; PABP polyA inh: active; eIF4H inh: 95*; PHOSPHO1 block: 21

How did CN1C(=O)/C(=C/c2ccc(-c3ccccc3[N+](=O)[O-])o2)SC1=Nc1ccc(Cl)c(C(=O)O)c1 do in these assays?
HMGR II inh: 3; PABP1 MLLE inh: -50; PABP polyA inh: inactive; eIF4H inh: 78*; PHOSPHO1 block: -21

What do the screens show for `Nc1c(Cl)ncnc1N1CCCC1`?
HMGR II inh: -2; PABP1 MLLE inh: 3; PABP polyA inh: inactive; eIF4H inh: 5; PHOSPHO1 block: 23

What do the screens show for `CCOC(=O)C1=C(COc2ccc(F)cc2Cl)NC(=O)NC1c1cc(C)ccc1C` (stereo not given)?
HMGR II inh: 24*; PABP1 MLLE inh: 5; PABP polyA inh: inactive; eIF4H inh: 2; PHOSPHO1 block: 27

What do the screens show for `COC(=O)c1ccc(COC(=O)c2ccc(C)c(S(=O)(=O)N3CCCCC3)c2)cc1`?
PABP1 MLLE inh: 0

How did OC[C@@H]1CN(Cc2cccs2)C[C@H](n2cnc3c(NC4CCC4)ncnc32)O1 do in these assays?
PABP1 MLLE inh: 4

How did CN1c2ccccc2C(O)=C(C(=S)Nc2ccc(F)c(Cl)c2)S1(=O)=O do in these assays?
HMGR II inh: 4; PABP1 MLLE inh: 48*; PABP polyA inh: inactive; eIF4H inh: -14; PHOSPHO1 block: 18

How did O=C1NN(c2ccccc2)C(=O)/C1=C/c1ccc(-c2ccc(C(=O)O)cc2)o1 do in these assays?
PABP1 MLLE inh: -20; PABP polyA inh: active; eIF4H inh: 68*; PHOSPHO1 block: -12

What do the screens show for `O=C(CNc1ccc2ccccc2c1)N/N=C/c1ccc(OC(=O)/C=C/c2ccco2)cc1`?
HMGR II inh: -1; PABP1 MLLE inh: -32; PABP polyA inh: active; eIF4H inh: 71*; PHOSPHO1 block: -8

Results for Cc1csc(NC(=O)c2cc(-c3ccco3)nc3ccccc23)n1 ?
HMGR II inh: -11; PABP1 MLLE inh: -16; PABP polyA inh: active; eIF4H inh: 88*; PHOSPHO1 block: -6

What do the screens show for `CC1CN(C2=Nc3cccc4cccc2c34)CC(C)O1` (stereo not given)?
HMGR II inh: 0; PABP1 MLLE inh: 29; PABP polyA inh: active; eIF4H inh: 66; PHOSPHO1 block: 11

How did C[N+]1(CC(=O)OCCCc2ccccc2)CCCC1 do in these assays?
HMGR II inh: -4; PABP1 MLLE inh: -147; PABP polyA inh: inactive; eIF4H inh: -1; PHOSPHO1 block: -20

What do the screens show for `O=C(CSc1nccn1-c1ccccc1)NCc1ccc(F)cc1`?
HMGR II inh: 0; PABP1 MLLE inh: -3; PABP polyA inh: inactive; eIF4H inh: -1; PHOSPHO1 block: -19

How did Cc1ccc2cc3c(N)c(C(=O)Nc4c(C)[nH]c(=O)[nH]c4=O)sc3nc2c1 do in these assays?
HMGR II inh: -3; PABP1 MLLE inh: -1; PABP polyA inh: active; eIF4H inh: 5; PHOSPHO1 block: 16

How did CCCCC1CCC(C(=O)OC(C)C(=O)Nc2ccc(NC(C)=O)cc2)CC1 (stereo not given) do in these assays?
PABP1 MLLE inh: -108; PABP polyA inh: inactive; eIF4H inh: -10; PHOSPHO1 block: 33

How did COc1ccc(S(=O)(=O)Nc2ccc(O)c3ccccc23)cc1 do in these assays?
HMGR II inh: -2; PABP1 MLLE inh: 38*; PABP polyA inh: inactive; eIF4H inh: 1; PHOSPHO1 block: 10

What do the screens show for `Cc1ccc(NC(=O)N2CCCC2C(=O)Nc2ccc(-n3cnnn3)c(C)c2)cc1` (stereo not given)?
HMGR II inh: 9.7*; PABP1 MLLE inh: -3; PABP polyA inh: inactive; eIF4H inh: 2; PHOSPHO1 block: 14

How did CCOC(=O)CSc1nc(C)cc(=O)[nH]1 do in these assays?
HMGR II inh: -2; PABP1 MLLE inh: 23; PABP polyA inh: inactive; eIF4H inh: -2; PHOSPHO1 block: 21

What do the screens show for `OCc1nc2nc(Cl)c(Cl)nc2[nH]1`?
PABP1 MLLE inh: 10; PABP polyA inh: active; eIF4H inh: 52*; PHOSPHO1 block: 46

Results for Cc1nn(-c2ccccc2)c(Cl)c1/C=C1\SC(=S)N(CCCCCC(=O)O)C1=O ?
PABP1 MLLE inh: -7; PABP polyA inh: inactive; eIF4H inh: 8; PHOSPHO1 block: 6

How did NC(=O)c1ncn([C@@H]2O[C@H](CNCc3ccc(-c4cc(C(F)(F)F)ccc4Cl)o3)[C@@H](O)[C@H]2O)n1 do in these assays?
PABP1 MLLE inh: 12

What do the screens show for `CCOc1ccccc1NC(=O)C1CCN(c2ccc(S(=O)(=O)N3CCCC3)cc2)CC1`?
HMGR II inh: -4; PABP1 MLLE inh: 3; PABP polyA inh: inactive; eIF4H inh: -4; PHOSPHO1 block: 78*

How did CCN1C(=O)/C(=C2\Sc3ccccc3N2CC)OC1=S do in these assays?
HMGR II inh: -3; PABP1 MLLE inh: 46*; PABP polyA inh: inactive; eIF4H inh: -1; PHOSPHO1 block: -19

What do the screens show for `COc1cccc(CNC(=O)C2CCCN(C(=O)c3ccc(Cl)cc3)C2)c1` (stereo not given)?
PABP1 MLLE inh: 5

How did Cc1cc(NCC2CCCO2)n2c(nc3ccccc32)c1C#N (stereo not given) do in these assays?
HMGR II inh: 0; PABP1 MLLE inh: -4; PABP polyA inh: active; eIF4H inh: 61*; PHOSPHO1 block: 8

Results for COc1ccc(C2CC(c3cccs3)=Nc3ccccc3S2)cc1 (stereo not given) ?
HMGR II inh: -2; PABP1 MLLE inh: 51*; PABP polyA inh: inactive; eIF4H inh: -5; PHOSPHO1 block: -26

How did COc1ccc(/C=C/C=N/NC(=O)COc2ccc(OC)cc2)cc1 do in these assays?
HMGR II inh: 0; PABP1 MLLE inh: -7; PABP polyA inh: inactive; eIF4H inh: -2; PHOSPHO1 block: 21
